SMILES strings stand for the structures. The whole screen tested about 310,000 compounds, of which about 2,200 (0.71%) showed an effect of 50% or more. Effects have a minus sign here. Shown is part of a subset that was picked to be rich in strong results.

Here are results for 41 compounds from PMC4336329 (PLoS ONE, 2015).

For the assay, the target named is human ether-à-go-go-related gene (hERG) potassium channel (human, UniProt Q12809). Nature of the assay: primary screen, population patch clamp on CHO cells stably expressing hERG; higher = less effect of the substance.
human ether-à-go-go-related gene (hERG) potassium channel, sequence (Q12809 whole entry, looked up): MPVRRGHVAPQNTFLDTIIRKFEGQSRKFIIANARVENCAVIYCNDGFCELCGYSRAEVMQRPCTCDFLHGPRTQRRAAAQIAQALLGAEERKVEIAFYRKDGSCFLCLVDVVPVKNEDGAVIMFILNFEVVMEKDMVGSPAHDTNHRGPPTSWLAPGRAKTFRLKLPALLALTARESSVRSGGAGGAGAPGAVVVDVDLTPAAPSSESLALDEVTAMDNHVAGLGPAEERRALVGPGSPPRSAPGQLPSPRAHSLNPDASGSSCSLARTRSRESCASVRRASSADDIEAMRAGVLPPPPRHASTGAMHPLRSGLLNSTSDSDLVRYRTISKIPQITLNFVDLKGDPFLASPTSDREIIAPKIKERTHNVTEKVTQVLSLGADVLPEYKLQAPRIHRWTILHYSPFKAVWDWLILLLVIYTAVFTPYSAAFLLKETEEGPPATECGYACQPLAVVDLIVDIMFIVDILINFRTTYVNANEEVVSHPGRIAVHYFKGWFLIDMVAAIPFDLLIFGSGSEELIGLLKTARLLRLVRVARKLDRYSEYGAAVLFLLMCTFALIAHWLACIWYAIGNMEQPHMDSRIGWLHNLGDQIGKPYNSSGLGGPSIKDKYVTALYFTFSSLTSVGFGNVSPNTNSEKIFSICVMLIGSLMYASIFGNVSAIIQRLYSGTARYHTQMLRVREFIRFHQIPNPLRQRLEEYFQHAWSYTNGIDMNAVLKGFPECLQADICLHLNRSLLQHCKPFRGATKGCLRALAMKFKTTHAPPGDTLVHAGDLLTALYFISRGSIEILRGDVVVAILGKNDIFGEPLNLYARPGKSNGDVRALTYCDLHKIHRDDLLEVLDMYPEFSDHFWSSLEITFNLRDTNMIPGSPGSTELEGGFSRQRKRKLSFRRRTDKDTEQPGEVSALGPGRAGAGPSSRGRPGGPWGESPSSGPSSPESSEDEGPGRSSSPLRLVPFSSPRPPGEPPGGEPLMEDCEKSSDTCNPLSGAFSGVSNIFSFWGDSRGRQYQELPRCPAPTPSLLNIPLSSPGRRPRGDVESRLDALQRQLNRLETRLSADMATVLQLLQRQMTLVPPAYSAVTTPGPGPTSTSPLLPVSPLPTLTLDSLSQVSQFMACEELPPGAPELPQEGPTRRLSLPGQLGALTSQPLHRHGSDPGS
`COC(=O)C1=C(C)NC(=O)C1(Nc1nccs1)C(F)(F)F` (centres unmarked): the “hERG current change (%, negative = inhibition) at 1uM” value was 8.37%.
With `COc1ccc(N2CCN(CCOc3ccc4c(C)cc(=O)oc4c3)CC2)cc1` the figure was -37.8%; with `CCOc1ccccc1OCC(=O)Nc1ccc(S(=O)(=O)Nc2nc(C)cc(C)n2)cc1`, 0.94%.
With `COCCNC(=O)C(OC(=O)c1cc2oc(C)cc2n1C)C(C)C` (centres unmarked) the figure was 7.23%; with `O=C(CN1CCCC1)Nc1ccc(OCc2ccccc2)cc1`, 8%.
With `Cc1ccc(N(CC(O)CN2CCOCC2)S(=O)(=O)c2ccc3ccccc3c2)cc1` (centres unmarked) the figure was -55.6%; with `COc1ccccc1NC(=O)CSc1nnc(C2CCCCC2)n1-c1ccccc1`, 2.23%; with `CCOC(=O)N1CCN(C(=O)c2sc3nc(-c4ccc(F)cc4)cn3c2C)CC1`, -22.3%.
As to `CCc1nnc(NC(=O)C(C)N2C(=O)C3C4C=CC(C4)C3C2=O)s1` (centres unmarked), the “hERG current change (%, negative = inhibition) at 1uM” value is recorded as 3.03%.
For the compound `CC(C)Oc1cccc(C(=O)C2CCCN(C3CCOCC3)C2)c1` (centres unmarked), the “hERG current change (%, negative = inhibition) at 1uM” value turned out to be -5.96%.
The value for `COc1ccc(-c2c[n+]3c(n2-c2ccccc2)CCCCC3)cc1.[Br-]` was 2.74%.
The value for `COCCCNc1nc2c(-c3cccc(C)c3)nnn2c2ccc(Cl)cc12` was 13.3%; that for `CC1(C)Cc2c(cnn2-c2cccc(F)c2)C(NC(=O)c2csnn2)C1` (centres unmarked) was -85%; that for `COc1ccccc1C(=O)NC1CCN(C(=O)Nc2ccc(C)cc2)CC1` was 10.5%.
The value for `O=C(Nc1cccc(Cl)c1N1CCCC1)c1ccco1` was 16.2%; that for `COc1cccc(C(=O)N2CCN(C3CCCCC3)CC2)c1.O=C(O)C(=O)O` was 6.64%; that for `[O-][n+]1onc2c3cc(-c4ccccc4)nnc3ccc21` was 1.69%.
Take `CC(C)Cc1ccc(CN2CCC(n3nccc3NC(=O)C3CCCC3)CC2)cc1`: the “hERG current change (%, negative = inhibition) at 1uM” value is -16.9%.
With `COc1ccc(-c2nc(CN3CCN(Cc4ccccc4)CC3)c(C)o2)cc1`, the “hERG current change (%, negative = inhibition) at 1uM” value amounted to 4.17%.
For the compound `CS(=O)(=O)N(CC(=O)N1CCCCCC1)c1cccc([N+](=O)[O-])c1`, the “hERG current change (%, negative = inhibition) at 1uM” value is reported as 2.29%.
As to `CCN(C(=O)c1ccc2c(OC)n(CC)nc2c1)c1ccc(OC)cc1`, the “hERG current change (%, negative = inhibition) at 1uM” value came out at 0.888%.
Regarding `COc1ccc2[nH]c(CN3CCN(CC(C)C)C(CCO)C3)c(C)c2c1` (centres unmarked), the “hERG current change (%, negative = inhibition) at 1uM” value is 5.18%.
The value for `O=C1C(Cl)=C(N2CCN(Cc3ccccc3)CC2)C(=O)N1c1ccccc1` was 8.07%; that for `c1ccc(CN2CCC(Nc3nc(-c4ccccc4)nc4ccccc34)CC2)cc1` was 4.83%; that for `Cc1ccc(N/C(N)=N/c2nc(C)cc(C)n2)cc1` was -24.7%.
The value for `Cc1cc2nc(C3CCN(Cc4nnnn4Cc4cccs4)CC3)[nH]c2cc1C` was -72.4%.
For `COC(=O)c1[nH]c2ccc(Cl)cc2c1NC(=O)CCN1CCOCC1`, the “hERG current change (%, negative = inhibition) at 1uM” value is reported as 9.37%.
With `OCCC1CN(Cc2cccn2-c2nccs2)CCN1CCc1ccccc1` (centres unmarked) the figure was -57.1%.
`CC(C)(C)NC(=O)/C(=C\C=C\c1ccccc1)NC(=O)c1ccc([N+](=O)[O-])cc1`: the “hERG current change (%, negative = inhibition) at 1uM” value is given as 11.2%.
With `O=C(c1ccccc1F)N1CCN(c2ccc([N+](=O)[O-])c3ncccc23)CC1` the figure was -38.7%; with `CCCn1c(SCC(=O)Nc2cccc(C(=O)OCC)c2)nnc1-c1ccoc1C`, 5.88%.
Consider `O=C(COc1ccc([N+](=O)[O-])cc1)Nc1ccc(S(=O)(=O)N2CCOCC2)cc1`, for which the “hERG current change (%, negative = inhibition) at 1uM” value was -55.1%.
Regarding `Cc1ccc(Cn2c(=N)c(S(=O)(=O)c3ccc(C)cc3)cc3c(=O)n4ccccc4nc32)cc1`, the “hERG current change (%, negative = inhibition) at 1uM” value was 6.66%.
With `CCCn1c2c(c(=N)c3c1CCC3)CCC2.I` the figure was 8.15%; with `O=[N+]([O-])c1ccc(S(=O)(=O)N2CCN(c3ccnc4cc(Cl)ccc34)CC2)cc1`, -77.8%; with `CCCN(CCC)c1nc(-c2ccccn2)nc2ccccc12`, -72.4%.
Consider `O=C(COC(=O)c1nc(Cl)c(Cl)c(Cl)c1Cl)NCc1ccccc1`, for which the “hERG current change (%, negative = inhibition) at 1uM” value was found to be 3.59%.
Turning to `CCc1cc2c(=O)n(Cc3ccco3)c(SCC(=O)N(C)C3CCS(=O)(=O)C3)nc2s1` (centres unmarked), the “hERG current change (%, negative = inhibition) at 1uM” value is listed as -85.4%.
With `Cc1ccc(CNC(=O)CN(Cc2ccccc2)S(C)(=O)=O)cc1` the figure was -3.4%; with `CCOC(=O)N1CCN(CC(=O)Nc2ccc(F)c(F)c2)CC1`, 8.59%; with `O=C(Oc1ccc(C(=S)N2CCCCC2)cc1)c1ccccc1`, 7.88%.
